Test results from PubChem BioAssay (NCATS).
Results filed as inconclusive are left out. Where a call stands in place of a potency, no number is given. Calls of active or inactive are those of the source. The call rests on the fitted dose curve; in most records, active means well fitted cell-killing curve with a large enough effect; inconclusive means small, poorly fitted or top-dose-only effect; inactive means flat fitted curve, though single readings scatter.
Potency means the concentration at half of the fitted maximal effect.

Assay: Cell Viability - LYMP2-014 (AID 983); further: nearly all actives have a fitted effect of over 50% in size
Details: LYMP2-014 lymphoblastoid cells, viability qHTS; series mostly up to 92.2 µM
Description: NIH Chemical Genomics Center [NCGC]
NIH Molecular Libraries Screening Centers Network [MLSCN]
National Institutes of Environmental Health Sciences [NIEHS]
National Toxicology Program [NTP]
We have developed a 1536-well cell-based assay for quantitative high throughput screening (qHTS) against a number of cell lines to determine in vitro cytotoxicity of small molecules. This particular assay uses a human lymphoblastoid cell line (LYMP2-014) purchased from Coriell Institute for Medical Research.
NCGC Assay Protocol Summary:
The CellTiter-Glo luminescent cell viability assay (Promega) is a homogeneous method to measure the number of viable cells in culture. The end point readout of this assay is based on quantitation of intracellular ATP, an indicator of metabolic activity, using the luciferase reaction. Luciferase catalyzes the oxidation of beetle Luciferin to oxyluciferin and light in the presence of ATP. The luminescent signal is proportional to amount of ATP present.
Using the CellTiter-Glo luminescent cell viability assay, the amount of cellular ATP was measured in the lymphoblastoid cell line with complete culture medium following compound treatment for 24 hours. The assay was performed in opaque white Kalypsys 1536-well plates. In the screen, tetraoctylammonium bromide was used as positive control. Library compounds were measured for their ability to cause acute toxicity in the cell line, as reflected by a decrease in intracellular ATP levels, in a concentration-dependent manner. […] AC50 values were determined from concentration-response data modeled with the standard Hill equation.
qHTS protocol for CellTiter Glo lymphoblastoid cellular assay
[Step] [Parameter] [Value] [Description]
1. Reagent; 5 uL; 2500 lymphoblastoid cells/well
2. Time; 5 hr; 37 C incubation
4. Controls; 23 nL; Tetraoctylammonium bromide 6.4pM to 92 uM
5. Time; 24 hr; 37 C incubation
6. Reagent; 5 uL; CellTiter Glo reagent
7. Time; 30 min; Room Temperature
8. Detection; Luminescence; Viewlux plate reader
Keywords: cell viability, cytotoxicity, lymphoblastoid cell line, luminescence, NTPHTS, NTPHTS_NCGC, NIEHS, DSSTox, MLSMR, MLSCN, NIH Roadmap, qHTS, NCGC
In the case of `O=S(=O)(O)O`, the Potency is reported as “inactive”. In the case of `CCCCCCCC(=O)O`, the Potency is reported as “inactive”. In the case of `CC(O)CO` (centres undefined), the Potency is reported as “inactive”. In the case of `O=CCCCC=O`, the Potency is reported as 25.1 µM (active). With `CCCCCCCC/C=C\CCCCCCCC(=O)O` the Potency was “inactive”. For `CC1=C2[C@@H]([C@H](C)CC[C@H]2/C=C(\C)C(=O)O)[C@H](O)C1`, the Potency was “inactive”. In the case of `CCCCC/C=C\C/C=C\CCCCCCCC(=O)O`, the Potency is reported as “inactive”. In the case of `CCOC(C)=O`, the Potency is reported as “inactive”. With `CCOc1ccc2c(c1)C(C)=CC(C)(C)N2` the Potency was “inactive”. In the case of `Nc1ccn([C@H]2CS[C@@H](CO)O2)c(=O)n1`, the Potency is reported as “inactive”. For `IC(I)I`, the Potency was “inactive”. In the case of `Cc1ccccc1`, the Potency is reported as “inactive”. With `CC(C)=O` the Potency was “inactive”. In the case of `O=C(O)CCC(=O)C(=O)O`, the Potency is reported as “inactive”.
